Assay results taken from PubChem BioAssay (NCATS).
A number with no mark means an inactive call. Results filed as inconclusive are left out. Entries that show only a call come without a potency. The source made the active and inactive calls. Unless noted, calls come from the whole dose curve; as a rule, active = well fitted curve in the direction sought with a large enough effect; inconclusive = small, poorly fitted or top-dose-only effect, or another doubt; inactive = no such curve, though single readings can be large; an effect the other way counts as inactive or inconclusive. Where a SMILES comes first, the peptide text is derived from it. [ ]: non-standard residue; d: D form. 2Abz = Nc1ccccc1C(=O)O

Legend:
[1] = P-glycoprotein substrates identified in KB-3-1 adenocarcinoma cell line, qHTS therapeutic library screen (AID 1346986); note: nearly all actives have a fitted effect of over 60% in size
Method in brief: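 Cells seeded 500/well in DMEM/10% FCS; compounds pinned in dose-response; 72 h incubation; CellTiter-Glo added, 5 min, luminescence. KB-8-5-11 run ±tariquidar to test reversal of P-gp resistance.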

[2] = P-glycoprotein substrates identified in KB-8-5-11 adenocarcinoma cell line, qHTS therapeutic library screen (AID 1346987); note: nearly all actives have a fitted effect of over 65% in size; for activity change, negative = cytotoxicity: series mostly up to about 44 µM
Method in brief: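 KB-8-5-11, a colchicine-selected P-gp-overexpressing KB-3-1 subline, was grown without colchicine for the assay. Cells were seeded at 500 cells/well, dosed in concentration-response and incubated 72 h at 37 degree C, 5% CO2. Viability was read by CellTiter-Glo luminescence.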

[3] = Natriuretic polypeptide receptor (hNpr1) antagonism - Pilot counterscreen GloSensor control cell line (AID 1347045; calls by dose curve; note: series mostly up to about 38 µM)
Method in brief: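 HEK293 cGMP GloSensor cells preloaded 2 h with 2% GloSensor reagent, then compound 30 min before baseline luminescence read. Stimulated with 50 uM sodium nitroprusside, 20 min at room temperature, then read again; counterscreen for Npr1 antagonism.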

[4] = molecular target: Atrial natriuretic peptide receptor 2 (Homo sapiens) (UniProt P20594); assay: Natriuretic polypeptide receptor (hNpr2) antagonism - Pilot subtype selectivity assay (AID 1347050; calls by dose curve)
Method in brief: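 Pilot selectivity screen against hNpr2: HEK293 cGMP-sensor cells are treated with LOPAC1280 compounds, then with hNppC peptide at 1 nM final. The cGMP-driven luminescence change over 20 min at room temperature is the read-out.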

[5] = molecular target: T1, Tyrosine-protein phosphatase non-receptor type substrate 1 (Homo sapiens) + Leukocyte surface antigen CD47 (Homo sapiens) (UniProt P78324+Q08722); assay: CD47-SIRPalpha protein protein interaction - LANCE assay qHTS validation (AID 1347057; active = well fitted curve in the direction sought with a large enough effect in the signal ratio, with a control signal flat, not every such curve was filed as active; the % refers to the signal ratio; note: series mostly up to about 38 µM)
Method in brief: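 First, His-tagged CD47 and Eu-labelled anti-His antibody met the compound for 30 min; next, site-specifically biotinylated SIRPalpha was added for 30 min; finally streptavidin-APC was added before reading the TR-FRET ratio.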

[6] = molecular target: T1, Tyrosine-protein phosphatase non-receptor type substrate 1 (Homo sapiens) + Leukocyte surface antigen CD47 (Homo sapiens); assay: CD47-SIRPalpha protein protein interaction - HTRF assay qHTS validation (AID 1347058; active = well fitted curve in the direction sought with a large enough effect in the signal ratio, not every such curve was filed as active; the % refers to the signal ratio; note: series mostly up to about 38 µM)
From the text: SIRPalpha is a myeloid cell expressed immunomodulatory receptor that binds the tumor expressed immune checkpoint CD47. Therapeutic disruption of this interaction leads to immune-mediated tumor rejection. This assay was used to quantitate CD47-SIRPalpha binding biochemically and evaluate chemical libraries for novel CD47-SIRPalpha inhibitors. To recapitulate the biological interaction of CD47 and SIRPalpha, we designed expression constructs to produce their recombinant, soluble, extracellular interaction domains. CD47 was produced with an N-terminal 6His tag. SIRPalpha was produced with an N-terminal Avi-Tag for site-specific biotin incorporation. The CD47-SIRPalpha interaction was measured by TR-FRET using affinity tag linked reagents (anti-6His-Eu donor and streptavidin-XL665 acceptor). SIRPalpha without biotin incorporation was used as a positive control inhibitor.
SEQUENCE No. (e.g., 1, 2, 3, etc.); […] (e.g., Cells, Incubation, Reagent, etc.); VALUE and DESCRIPTION.
1a. Reagent. 3 uL CD47-His (12.5 nM) and Anti-His Eu Donor reagent (0.7 nM) added to respective wells in Assay buffer; white/solid bottom high base, med bind 1536-well plates (Greiner 789075)
1b. Reagent. 2 uL Assay buffer negative control for background fluorescence
2. Reagent. 23 nL library compounds (7-pt, 1:4 intraplate titration series) or DMSO control transferred by Pin Tool
3. Centrifuge. Centrifuge plate for 30 s at 1000 RPM […]

[7] = molecular target: T1, Tyrosine-protein phosphatase non-receptor type substrate 1 (Homo sapiens) + Leukocyte surface antigen CD47 (Homo sapiens); assay: CD47-SIRPalpha protein protein interaction - Alpha assay qHTS validation (AID 1347059);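 note: bead proximity luminescence from CD47 binding SIRPalpha after compound preincubation with SIRPalpha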
Method in brief: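 Binding is measured by AlphaScreen proximity: Ni-NTA acceptor beads capture His-CD47, streptavidin donor beads capture biotin-SIRPalpha. Each of three additions (SIRPalpha with compound, CD47, beads) incubates 30 min at room temperature protected from light.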

[8] = molecular target: Parathyroid hormone/parathyroid hormone-related peptide receptor (Homo sapiens) (UniProt Q03431); assay: qHTS for PTHR1 Agonists: Optimization Screen against the NCGC LOPAC library (AID 1347079);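 note: GloSensor cAMP luminescence in HEK-293 GP2 cells expressing human PTHR1 with IBMX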
Method in brief: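 Agonist readout: GloSensor cAMP luminescence, read after 15 min at room temperature. HEK-293-derived GP2 line carries PTHR1; compounds tested as a titration for 1 hr at 37C in presence of IBMX. M-PTH (1-15) served as control.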

[9] = qHTS of pediatric cancer cell lines to identify multiple opportunities for drug repurposing: Primary screen for TC32 cells (AID 1347089); note: nearly all actives have a fitted effect of over 60% in size
Method in brief: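 In the primary qHTS, MIPE compounds were tested at 11 concentrations (0.78 nM to 46 µM) and NPC compounds at 8 (0.59 nM to 46 µM) on TC32 cells for 48 h. CellTiter-Glo luminescence gave viability.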

[10] = NS1 protein of Zika virus - qHTS assay to identify small molecule inhibitors in human HEK 293 cells (AID 1347053); note: series mostly up to about 46 µM; nearly all actives have a fitted effect of over 55% in size
Method in brief: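 HEK 293 cells pretreated with compound for 1 h, then infected with ZIKV MR766 (MOI 0.5) for 24 h at 37 C. NS1 detected by TR-FRET with two anti-NS1 antibodies; normalized to uninfected (0%) and infected (100%) wells.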

T1 sequence (P78324 whole entry, looked up): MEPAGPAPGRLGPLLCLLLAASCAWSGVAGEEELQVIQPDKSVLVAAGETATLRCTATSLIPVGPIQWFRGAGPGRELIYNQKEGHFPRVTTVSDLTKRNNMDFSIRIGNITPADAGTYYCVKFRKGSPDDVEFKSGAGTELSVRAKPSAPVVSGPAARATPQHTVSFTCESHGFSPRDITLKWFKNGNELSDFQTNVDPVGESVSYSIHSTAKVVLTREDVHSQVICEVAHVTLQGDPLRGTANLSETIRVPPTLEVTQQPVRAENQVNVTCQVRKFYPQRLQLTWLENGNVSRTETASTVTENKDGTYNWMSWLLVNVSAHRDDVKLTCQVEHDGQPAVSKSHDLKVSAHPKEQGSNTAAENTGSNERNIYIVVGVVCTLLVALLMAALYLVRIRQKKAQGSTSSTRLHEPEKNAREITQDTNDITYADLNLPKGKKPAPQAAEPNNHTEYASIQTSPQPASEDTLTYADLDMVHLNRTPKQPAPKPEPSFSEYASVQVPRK
T1 sequence (Q08722 whole entry, looked up): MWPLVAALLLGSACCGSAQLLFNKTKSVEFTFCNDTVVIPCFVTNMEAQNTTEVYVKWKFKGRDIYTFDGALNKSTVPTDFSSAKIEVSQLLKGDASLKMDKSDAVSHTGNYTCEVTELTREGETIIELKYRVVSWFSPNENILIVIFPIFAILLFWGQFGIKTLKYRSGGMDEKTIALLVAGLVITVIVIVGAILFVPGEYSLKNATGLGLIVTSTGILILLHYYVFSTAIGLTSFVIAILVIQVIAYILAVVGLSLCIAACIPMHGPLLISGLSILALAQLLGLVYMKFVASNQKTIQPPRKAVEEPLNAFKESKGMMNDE
Sequence of Parathyroid hormone/parathyroid hormone-related peptide receptor (Homo sapiens) (Q03431 whole entry, looked up): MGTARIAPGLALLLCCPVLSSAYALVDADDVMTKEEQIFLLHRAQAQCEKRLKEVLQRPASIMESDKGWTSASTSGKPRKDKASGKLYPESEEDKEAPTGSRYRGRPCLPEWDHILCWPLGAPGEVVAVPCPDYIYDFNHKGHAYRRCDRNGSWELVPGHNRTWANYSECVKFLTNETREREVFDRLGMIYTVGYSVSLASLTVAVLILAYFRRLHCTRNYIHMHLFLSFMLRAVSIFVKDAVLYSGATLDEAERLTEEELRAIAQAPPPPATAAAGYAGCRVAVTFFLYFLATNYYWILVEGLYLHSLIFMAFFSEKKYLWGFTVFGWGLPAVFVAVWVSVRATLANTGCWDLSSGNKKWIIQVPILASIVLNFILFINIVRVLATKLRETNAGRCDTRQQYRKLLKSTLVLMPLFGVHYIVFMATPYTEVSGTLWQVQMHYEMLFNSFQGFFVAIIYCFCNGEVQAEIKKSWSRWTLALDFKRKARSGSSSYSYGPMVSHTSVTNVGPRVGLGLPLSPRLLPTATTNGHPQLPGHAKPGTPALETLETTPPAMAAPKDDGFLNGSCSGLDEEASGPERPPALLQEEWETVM
Sequence of Atrial natriuretic peptide receptor 2 (Homo sapiens) (P20594 whole entry, looked up): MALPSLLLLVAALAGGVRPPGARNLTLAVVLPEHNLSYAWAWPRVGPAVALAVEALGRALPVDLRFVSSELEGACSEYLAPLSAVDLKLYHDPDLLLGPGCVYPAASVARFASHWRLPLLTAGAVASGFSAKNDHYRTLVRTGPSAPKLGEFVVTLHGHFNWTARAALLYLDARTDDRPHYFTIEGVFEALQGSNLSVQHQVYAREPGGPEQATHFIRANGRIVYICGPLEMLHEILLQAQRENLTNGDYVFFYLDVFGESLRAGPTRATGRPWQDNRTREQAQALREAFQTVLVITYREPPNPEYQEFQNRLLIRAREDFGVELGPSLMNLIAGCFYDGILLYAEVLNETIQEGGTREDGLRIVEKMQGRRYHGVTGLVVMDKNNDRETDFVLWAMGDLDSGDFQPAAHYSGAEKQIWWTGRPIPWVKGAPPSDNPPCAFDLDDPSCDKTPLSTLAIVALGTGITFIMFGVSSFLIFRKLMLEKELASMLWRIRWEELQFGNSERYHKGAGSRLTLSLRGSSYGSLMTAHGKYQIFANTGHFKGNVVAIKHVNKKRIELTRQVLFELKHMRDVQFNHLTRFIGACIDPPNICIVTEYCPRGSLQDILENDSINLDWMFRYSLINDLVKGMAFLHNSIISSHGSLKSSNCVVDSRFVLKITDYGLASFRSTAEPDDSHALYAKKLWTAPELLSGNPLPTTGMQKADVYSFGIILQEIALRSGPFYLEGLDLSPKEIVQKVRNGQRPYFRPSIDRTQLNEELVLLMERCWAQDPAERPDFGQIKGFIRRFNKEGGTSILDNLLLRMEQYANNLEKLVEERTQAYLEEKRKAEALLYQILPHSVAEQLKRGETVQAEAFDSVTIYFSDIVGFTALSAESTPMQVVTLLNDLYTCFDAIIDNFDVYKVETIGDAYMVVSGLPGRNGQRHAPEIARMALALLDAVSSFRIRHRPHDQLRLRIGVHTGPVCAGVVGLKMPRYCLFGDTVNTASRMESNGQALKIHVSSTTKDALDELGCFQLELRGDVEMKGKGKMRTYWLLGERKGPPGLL

Q: Which Potency [1] does the source give for `C=C1C[C@]23C[C@H]1CC[C@H]2[C@@]12C=C[C@H](O)[C@@](C)(C(=O)O1)[C@H]2[C@@H]3C(=O)O` here?
A: inactive

Q: And the Potency [2]?
A: inactive

Q: For `CC1CCC2C(C(=O)O)=CC3C(O)C(C)(C)CC123` (stereo not drawn), which Potency [1] is on record?
A: inactive

Q: And the Potency [2]?
A: inactive

Q: Which outcome [1] does the source give for `CCCCCCc1cccc(NC(=O)[C@H](N)CCP(=O)(O)O)c1` here?
A: inactive [at 9.29 µM]

Q: What about the outcome [2] of the same compound?
A: inactive [at 9.29 µM]

Q: What does the source list for `C[C@]12CC[C@@H]3c4ccc(O[C@@H]5O[C@H](C(=O)O)[C@@H](O)[C@H](O)[C@H]5O)cc4CC[C@H]3[C@@H]1CCC2=O`?
A: Potency [1]: inactive; Potency [2]: inactive

Q: For `CC1=CC(=O)CC(C)(C)C1(O)CCC(C)O` (stereo not drawn), which Potency [1] is on record?
A: inactive

Q: What about the Potency [2] of the same compound?
A: inactive

Q: What does the source list for `CC1=C2C=C(CO)C(CO)CCC2(C)CCC1=O` (stereo not drawn)?
A: Potency [1]: inactive; Potency [2]: inactive

Q: For `C=CCc1ccc(O[C@@H]2O[C@H](CO)[C@@H](O)[C@H](O)[C@H]2O)c(OC)c1`, which Potency [1] is on record?
A: inactive

Q: What about the Potency [2] of the same compound?
A: inactive

Q: What does the source list for `Cn1c(=O)c2nc(/C=C/c3cccc(Cl)c3)n(C)c2n(C)c1=O`?
A: Potency [1]: inactive; Potency [2]: inactive

Q: What does the source list for `CCC(C)C1NC(=O)C2CCCN2C(=O)C(C(C)C)NC(=O)c2ccccc2NC(=O)C(Cc2ccc(O)cc2)NC(=O)C(C)NC(=O)C(C(C)O)NC1=O` (stereo not drawn) (cyclo([2Abz]VPITAY); configuration not given here)?
A: Potency [1]: inactive; Potency [2]: inactive

Q: For `CC1(C)CC[C@]2(C(=O)O)CC[C@]3(C)C(=CCC4[C@@]5(C)CC[C@H](O[C@@H]6O[C@H](C(=O)O)[C@@H](O)[C@H](O)[C@H]6O)C(C)(CO)C5CC[C@]43C)C2C1` (stereo partly drawn), which Potency [1] is on record?
A: inactive

Q: What about the Potency [2] of the same compound?
A: inactive

Q: For `COC(=O)C1(Cc2ccc(O)cc2)OC(=O)C(OC)=C1c1ccc(O)cc1` (stereo not drawn), which Potency [1] is on record?
A: inactive

Q: And the Potency [2]?
A: inactive

Q: Which results are given for `CC(=O)OC[C@@]12[C@@H](OC(C)=O)C[C@@H](C)[C@](C)([C@@H]3C[C@H]4C=CO[C@H]4O3)[C@H]1CCC[C@]21CO1`?
A: Potency [1]: inactive; Potency [2]: inactive

Q: What does the source list for `CC(=O)O[C@H](C[C@@H](C)[C@H]1C(=O)[C@H](O)[C@@]2(C)[C@@H]3CCC4C(C)(C)[C@@H](O[C@@H]5OC[C@H](O)[C@H](O)[C@H]5O)CC[C@@]45C[C@@]35CC[C@]12C)[C@@H]1OC1(C)C` (stereo partly drawn)?
A: Potency [1]: inactive; Potency [2]: inactive

Q: For `O=C(NCC(=O)N1CC[C@H](NC2CCC(O)(c3ccc(-c4ncccn4)cn3)CC2)C1)c1cccc(C(F)(F)F)c1` (stereo partly drawn), which Potency [1] is on record?
A: inactive

Q: And the Potency [2]?
A: inactive

Q: With `C/C(=C\CCC(C)(O)c1ccc(C)cc1)C(=O)O` (stereo not drawn) as the compound, how does the Potency [1] read?
A: inactive

Q: What about the Potency [2] of the same compound?
A: inactive

Q: For `COc1cc(/C=C/C(=O)OC2CC(C)=C(C(=O)O)/C2=C/CO[C@@H]2O[C@H](CO)[C@@H](O)[C@H](O)[C@H]2O)ccc1O` (stereo partly drawn), which Potency [1] is on record?
A: inactive

Q: And the Potency [2]?
A: inactive

Q: With `N#CC1C(=O)Nc2scc(-c3ccc(-c4ccccc4O)cc3)c2C1=O` (stereo not drawn) as the compound, how does the Potency [1] read?
A: inactive

Q: What about the Potency [2] of the same compound?
A: inactive

Q: Which Potency [1] does the source give for `CCCCN(CCCC)C(=O)CN1C[C@H](c2ccc3c(c2)OCO3)[C@@H](C(=O)O)[C@@H]1c1ccc(OC)cc1` here?
A: inactive

Q: What about the Potency [2] of the same compound?
A: inactive

Q: Which Potency [1] does the source give for `C=C1CC2(C(=O)O)CC1CCC2C1(C)CCCC2(C)C(=O)OC(O)C21` (stereo not drawn) here?
A: inactive

Q: And the Potency [2]?
A: inactive

Q: Which outcome [1] does the source give for `COC1CC(OC2CCC3(C)C(=CCC4C3CCC3(C)C(C(C)O)CCC43O)C2)OC(C)C1OC1OC(C)C(OC2OC(COC3OC(COC4OC(CO)C(O)C(O)C4O)C(O)C(O)C3O)C(O)C(O)C2O)C(OC)C1O` (stereo not drawn) here?
A: inactive [at 9.29 µM]

Q: What about the activity change, negative = cytotoxicity [2] of the same compound?
A: 4.62% [at 9.29 µM]

Q: With `C[C@@H]1C[C@H](O[C@@H]2O[C@H](CO[C@@H]3OC[C@](O)(CO)[C@H]3O)[C@@H](O)[C@H](O)[C@H]2O)CC(C)(C)[C@H]1/C=C/[C@@H](C)O` as the compound, how does the Potency [1] read?
A: inactive

Q: And the Potency [2]?
A: inactive

Q: With `CC12CCC3C(C)(C)C(O)CCC3(C)C1Cc1c(oc(C(=O)O)cc1=O)O2` (stereo not drawn) as the compound, how does the Potency [1] read?
A: inactive

Q: What about the Potency [2] of the same compound?
A: inactive

Q: What does the source list for `CN1Cc2c(N)cccc2C(c2ccccc2)C1` (stereo not drawn)?
A: outcome [3]: inactive; outcome [4]: inactive; outcome [5]: inactive; outcome [6]: inactive; outcome [7]: inactive; outcome [8]: inactive; outcome [9]: inactive

Q: For `CC(=O)OC(C)OC(=O)C(C)c1ccc(-c2ccccc2)c(F)c1` (stereo not drawn), which outcome [10] is on record?
A: inactive

Q: And the outcome [9]?
A: inactive
